Values joined by “and” are separate entries in the source; they are usually repeats but may differ in a detail not shown here. Equal entries are not always repeated. About 920 (0.42%) of roughly 220,000 compounds were called active. No stated cut-off is given here; in the data, active means inhibition above about 15%; inactive means the rest. Many of the other results were omitted from the sample, so actives are more common in it than they were. More than one record can exist for a structure, and the calls need not agree.
molecular target: Transitional endoplasmic reticulum ATPase (Homo sapiens) (UniProt P55072); experiment: inhibitors of human p97 ATPase, primary screen, biochemical (AID 1481); settings: recombinant p97 ATPase, Kinase-Glo ATP luminescence, 3 h; at 8 µM; stronger effect = higher value;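 further: 0% = DMSO vehicle and 100% = wells lacking enzyme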
Sequence (P55072 whole entry, looked up): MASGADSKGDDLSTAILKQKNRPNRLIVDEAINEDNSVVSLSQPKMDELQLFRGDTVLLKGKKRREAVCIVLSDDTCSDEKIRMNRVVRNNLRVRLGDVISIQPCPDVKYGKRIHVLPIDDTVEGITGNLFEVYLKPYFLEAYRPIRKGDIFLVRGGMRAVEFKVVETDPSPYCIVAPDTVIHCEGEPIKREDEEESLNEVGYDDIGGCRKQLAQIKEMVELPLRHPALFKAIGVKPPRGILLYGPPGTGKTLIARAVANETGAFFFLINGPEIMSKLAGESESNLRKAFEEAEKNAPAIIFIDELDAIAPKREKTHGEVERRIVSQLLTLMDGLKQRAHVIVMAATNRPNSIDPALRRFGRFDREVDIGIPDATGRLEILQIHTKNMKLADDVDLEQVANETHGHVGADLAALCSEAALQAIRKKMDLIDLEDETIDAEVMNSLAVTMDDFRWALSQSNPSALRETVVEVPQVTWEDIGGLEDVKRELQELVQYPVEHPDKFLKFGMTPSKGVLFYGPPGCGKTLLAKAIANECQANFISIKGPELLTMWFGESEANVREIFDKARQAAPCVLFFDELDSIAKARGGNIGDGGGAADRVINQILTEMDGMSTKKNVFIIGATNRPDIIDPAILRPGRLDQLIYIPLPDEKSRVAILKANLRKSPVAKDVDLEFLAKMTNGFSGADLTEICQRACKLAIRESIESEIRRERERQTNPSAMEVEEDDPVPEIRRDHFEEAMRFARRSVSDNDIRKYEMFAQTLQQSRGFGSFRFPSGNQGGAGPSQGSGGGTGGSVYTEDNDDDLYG

SMILES | inhibition
Cc1nn(-c2ccccc2)c2c1C(c1ccc(F)cc1)C(C#N)=C(N)O2 (centres undefined) | -4.19% (inactive)
O=S(=O)(Cc1ccccc1)c1nc2ccccc2n1Cc1ccccn1 | 2.46% (inactive)
Fc1ccc(CNCc2ccc(Br)cc2)cc1 | 9.11% (inactive)
CCOC(=O)CN1CCC(c2ccccc2)CC1 | -3.38% (inactive)
CCOC(=O)c1cc2c(nc1NC(=S)Nc1ccccc1)CC(C)(CC)OC2 (centres undefined) | -6.73% (inactive)
CC(=O)N1CCc2cc(Br)cc(S(=O)(=O)CCC(=O)Nc3c(C)n(C)n(-c4ccccc4)c3=O)c21 | 16.1% (active)
CC(C)(C)c1cnnn1-c1ccc([N+](=O)[O-])cc1 | 4.98% (inactive)
O=C(NCCCO)/C(=C\C=C\c1ccccc1)NC(=O)c1ccccc1Cl | 6.57% (inactive)
N#Cc1ccsc1NC(=O)CN1CCN(S(=O)(=O)c2cc(Cl)ccc2Cl)CC1 | 1.72% (inactive)
CCN1C(=O)/C(=c2\s/c(=C3\Sc4ccccc4N3C)c(=O)n2C)N(C)C1=S | 2.09% (inactive)
O=C(CCc1ccccc1)Nc1nn[nH]n1 | -3.71% (inactive)
C/C=N/N(c1ccccc1)c1ccccc1 | 0.39% (inactive)
CCOC(=O)CCCN1CC(O)=C(c2nc3ccccc3s2)C1=N | -8.77% (inactive)
COc1ccccc1-n1c(-c2cc(-c3ccco3)[nH]n2)n[nH]c1=S | 6.44% (inactive)
N=c1c2c3c(sc2ncn1N)CCCC3 | 5.38% (inactive)
O=C(CN1CCCCC1)Nc1ccccc1Cl | -2.65% (inactive)
N#CC1=C(N)Oc2n[nH]c(CSc3ccccc3)c2C12C(=O)Nc1ccccc12 (centres undefined) | 7.12% (inactive)
O=C(C1=C(O)C(=O)N(CCOCCO)C1c1ccccn1)c1cccs1 (centres undefined) | 2.8% (inactive)
C#CCOCCOCCOCCNc1nc(N2CCN(C(=O)[C@H](Cc3ccc(O)cc3)n3cc(C(N)CC(C)C)nn3)CC2)nc(N2CCN(C(=O)[C@H](CCC(=O)O)n3cc(C(N)[C@H](C)CC)nn3)CC2)n1 (some centres undefined) | -3.1% (inactive)
Cc1cc(C)cc(NC(=O)N(C)Cc2ccccc2)c1 | -0.6% (inactive)

SMILES | inhibition
C=CCn1c(=S)[nH]c2scc(-c3ccco3)c2c1=O | 15.2% (active)
O=C(/C=C/c1ccc(N2CCOCC2)cc1)c1ccccc1 | 3.1% (inactive)
Oc1c(C=Nc2cccc3nsnc23)ccc2ccccc12 | 40.4% (active)
O=C(Nc1ccc2c(c1)OCCO2)C(c1ccc(F)cc1)N1CCCCC1 (centres undefined) | -0.16% (inactive)
Cc1cc(C)n2nc(C(=O)NC(C)(C)C)nc2n1 | -8.48% (inactive)
N#Cc1c(-c2ccc(F)cc2)nc(-c2ccccc2)[nH]c1=O | 1.67% (inactive)
CCc1nn(CCCN2CCN(c3cccc(Cl)c3)CC2)c(=O)n1CCOc1ccccc1 | -5.07% (inactive)
Cc1ccccc1OCCC(=O)Nc1c(C)n(C)n(-c2ccccc2)c1=O | 3.48% (inactive)
COc1ccc(-c2cc(-c3ccc(N)cc3)nc(N)c2C#N)cc1OC | 18.6% (active)
Cc1cc(C(C)(C)C)cc(C)c1N | 7.52% (inactive)
COc1ccc(CS(=O)/C(Cl)=C(/Cl)C(=O)Nc2ccc(OC)nc2)cc1 (centres undefined) | 22% (active)
COc1ccc(-c2[nH]ncc2/C=N/NC(=O)c2cc(Br)ccc2O)c(OC)c1 | 19.8% (active)
C=CCn1c(N)c(S(=O)(=O)c2cccs2)c2nc3ccccc3nc21 | 6.58% (inactive)
CC(=O)NC1C(OCc2ccccc2)OC(COC(C)=O)C(OC(C)=O)C1OC(C)=O (centres undefined) | 1.05% (inactive)
O=C(CC1N=C2c3ccccc3N=C(SCc3ccccc3Cl)N2C1=O)NCc1ccco1 (centres undefined) | 2.64% (inactive)
Cc1cc(C)c(C#N)c(N2CCC(C(N)=O)CC2)n1 | 3.21% (inactive)
O=C(Nc1ccccc1Cl)c1ccc2nsnc2c1 | 2.33% (inactive)
CCCc1nc2c(c(=O)c3ccccc3n2C)c(=O)n1-c1cc(C)cc(C)c1 | 1.03% (inactive)
CCC1CCCCN1S(=O)(=O)Cc1ccccc1Cl (centres undefined) | 2.1% (inactive)
CN(C)c1ccc(/C=C/C(=O)c2ccc(O)cc2)cc1[N+](=O)[O-] | 0.06% (inactive)

SMILES | inhibition
O=C(/C=C/c1ccc2c(c1)OCCO2)c1ccc(O)cc1 | 9.09% (inactive)
Clc1ccc(C2=CSC3=Nc4cccc5cccc(c45)N23)cc1 | 33% (active)
CCN1C(=O)/C(=C2/Sc3ccccc3N2CCCS(=O)(=O)O)SC1=S | 16.4% (active) and -0.77% (inactive)
COc1ccc(CC(=O)NCC(=O)N/N=C/c2cc(Br)ccc2OC)cc1 | -3.65% (inactive)
COc1nc(N(C)C)nc(N2CC(=O)N(CCNS(=O)(=O)c3ccc(C)cc3)C2=N)n1 | 5.1% (inactive)
COC(=O)c1scc(S(=O)(=O)C(C)(C)C)c1-n1cccc1 | 3.92% (inactive)
CC(Oc1ccccc1F)C(=O)NN (centres undefined) | -4.14% (inactive)
O=C(/C=C/c1ccc(Cl)c([N+](=O)[O-])c1)c1cccnc1 | -0.11% (inactive)
NC(N)=N/N=C/c1ccc(Cl)c([N+](=O)[O-])c1 | 4.25% (inactive)
CN(CC(=O)NCCc1ccccc1)S(=O)(=O)c1cnc[nH]1 | -2.11% (inactive)
COc1ccc(N2CCC(CNC(=S)Nc3c(C)cccc3C)C2)cc1 (centres undefined) | 1.49% (inactive)
CCC(C)NC(=O)CSC1=Nc2ccccc2C2=NC(CCC(=O)NCc3ccco3)C(=O)N12 (centres undefined) | 18.7% (active)
O=C(Nc1nnc(Cc2ccccc2)s1)c1cnccn1 | 1.61% (inactive)
CCSc1nc(-c2ccc(OC)cc2)cc(-c2ccc(OC)cc2)c1C#N | 0.73% (inactive)
C=CCOc1c(Br)cc(/C=N\n2nnnc2N)cc1OC | -2.19% (inactive)
O=C(COc1ccc(/C=N/NS(=O)(=O)c2ccccc2)cc1)NCCc1ccccc1 | 0.13% (inactive)
Cc1cccc(NC(=O)c2ccc([N+](=O)[O-])o2)c1 | 0.75% (inactive)
Oc1ccc2ccccc2c1C=Nc1ccccc1 | 4.59% (inactive)
Cc1ccc(C(O)P(=O)(OC(C)C)c2ccc(N(C)C)cc2)cc1 (centres undefined) | 0.27% (inactive)

Source: PubChem BioAssay AID1481 (The Scripps Research Institute Molecular Screening Center, 2009)
